From PubChem BioAssay (NCI) come the findings set out here.

About 83,000 compounds went through this panel and 20% of them were active in at least one assay; those are over-represented in the sample as a whole.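 Single-dose data. Exposure time 48 hours. Values below 10 considered active.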 Unmarked numbers belong to inactive results. Active and inactive are the calls of the source.

Test systems include DU-145 prostate; K-562 leukemia; MALME-3M melanoma; MDA-MB-231 breast; RXF 393 renal; SF-268 CNS; SF-295 CNS; SF-539 CNS; UACC-257 melanoma; M14 melanoma; HCT-15 colon; HT29 colon; SNB-75 CNS; SNB-19 CNS; U251 CNS; PC-3 prostate; SK-MEL-5 melanoma; UACC-62 melanoma; LOX IMVI melanoma; SK-MEL-28 melanoma.
Experiment in all cases: NCI-60 one-dose screen, 48 h (100 = growth as untreated, 0 = no growth, -100 = all killed)
What all share (conditions): 10 µM unless noted

As for `Nc1nc(-c2cccc3ccccc23)cc2ccccc12`, the growth in the test with DU-145 prostate was 7.32% (active); in the test with K-562 leukemia, -43.8% (active); in the test with MALME-3M melanoma it was 82.2%; in the test with MDA-MB-231 breast, 20.7%; in the test on RXF 393 renal, -4.3% (active); in the test with SF-268 CNS, 23.7%. For the same molecule, the growth with SF-295 CNS is -50.2% (active); in the test with SF-539 CNS it was -35.9% (active); in the test with UACC-257 melanoma it was 56.6%; in the test with M14 melanoma it was -29.5% (active); in the test with HCT-15 colon it was 3.98% (active); in the test with HT29 colon it was 1.11% (active). The growth in the test on SNB-75 CNS is 7.16% (active); with SNB-19 CNS, 12%; with U251 CNS, 16.3%; with PC-3 prostate, 20.5%; in the test on SK-MEL-5 melanoma, 11%; with UACC-62 melanoma it was 23.5%. For the same molecule, the growth in the test on LOX IMVI melanoma is 20.9%; with SK-MEL-28 melanoma it was 48.2%.
In the case of `CCOc1c(B(O)O)cccc1-c1nc2ccc3[nH]ncc3c2c2c1CCCC2`, the growth in the test with DU-145 prostate is 66.9%; with K-562 leukemia it was 63.4%; in the test on MALME-3M melanoma it was 101%; in the test with MDA-MB-231 breast, 33.9%; in the test on RXF 393 renal it was -5.22% (active); in the test with SF-268 CNS, 58.6%. In addition, the growth with SF-295 CNS was 59.3%; in the test on SF-539 CNS, 18.6%; in the test on UACC-257 melanoma, 135%; in the test on M14 melanoma, 120%; in the test with HCT-15 colon, 48.4%; in the test with HT29 colon, 78.7%. Further, the growth in the test on SNB-75 CNS was -38.5% (active); with SNB-19 CNS it was 85.2%; in the test on U251 CNS, 75.4%; with PC-3 prostate, 68.3%; in the test with SK-MEL-5 melanoma, 86.7%; with UACC-62 melanoma, 88.1%. Moreover, the growth is 37% in the test on LOX IMVI melanoma and 96.5% in the test on SK-MEL-28 melanoma.
As to `COc1ccc(/C=C/c2c(C(=O)/C=C/c3ccc(Cl)cc3)c(C)nc3ccccc23)cc1`, the growth was 13.8% with DU-145 prostate; 9.27% (active) in the test on K-562 leukemia; 28% in the test with MALME-3M melanoma; 34.1% with MDA-MB-231 breast; -18.6% (active) in the test with RXF 393 renal; 58.7% in the test with SF-268 CNS. For the same molecule, the growth with SF-295 CNS is 42.2%; with SF-539 CNS, 14.4%; in the test on UACC-257 melanoma, 38.8%; in the test on M14 melanoma, 14.7%; in the test on HCT-15 colon, -0.536% (active); in the test with HT29 colon, 13.6%. The growth with SNB-75 CNS was 50.6%; in the test on SNB-19 CNS, 25%; with U251 CNS, 19.4%; in the test with PC-3 prostate, 29.2%; in the test with SK-MEL-5 melanoma it was 39.2%; in the test on UACC-62 melanoma, 33.7%. The growth with LOX IMVI melanoma was -62.2% (active); with SK-MEL-28 melanoma it was 23.8%.
For `NS(=O)(=O)c1ccc(N=Nc2ccc(-c3nn4cc(-c5ccccc5)nc4s3)cc2)cc1`, the growth was 108% in the test with DU-145 prostate; 93.5% in the test with K-562 leukemia; 105% in the test on MALME-3M melanoma; 107% in the test on MDA-MB-231 breast; 111% in the test with RXF 393 renal; 101% in the test on SF-268 CNS. Also, the growth with SF-295 CNS is 96.5%; with SF-539 CNS, 97.6%; with UACC-257 melanoma it was 99.8%; with M14 melanoma, 96.6%; in the test with HCT-15 colon, 99.2%; in the test with HT29 colon it was 99.1%. Further, the growth in the test with SNB-75 CNS was 86.1%; with SNB-19 CNS, 108%; with U251 CNS it was 99.7%; in the test on PC-3 prostate, 94%; in the test on SK-MEL-5 melanoma, 101%; in the test on UACC-62 melanoma, 101%. The growth in the test with LOX IMVI melanoma is 96.9%; in the test on SK-MEL-28 melanoma it was 105%.
As for `CN(C)c1ccc(/C=N\Nc2cc(=O)[nH]c3ccc(Cl)cc23)cc1`, the growth was 123% in the test on DU-145 prostate; 91.8% in the test on K-562 leukemia; 122% with MALME-3M melanoma; 91.5% in the test on MDA-MB-231 breast; 105% with RXF 393 renal; 99.5% in the test on SF-268 CNS. In addition, the growth is 98% with SF-295 CNS; 101% in the test with SF-539 CNS; 98.1% with UACC-257 melanoma; 94.5% in the test on M14 melanoma; 99.3% in the test with HCT-15 colon; 96% in the test with HT29 colon. Moreover, the growth in the test on SNB-75 CNS is 78.4%; in the test with SNB-19 CNS, 96.9%; with U251 CNS, 99.8%; with PC-3 prostate, 86.4%; in the test with SK-MEL-5 melanoma it was 98.3%; with UACC-62 melanoma, 82.1%. The growth with LOX IMVI melanoma was 99%; in the test on SK-MEL-28 melanoma it was 114%.
With `NCCCNc1nc2ccccc2c2c(=O)c3cc(F)cc(Cl)c3sc12`, the growth in the test with DU-145 prostate was 64.1%; in the test with K-562 leukemia it was -17.7% (active); with MALME-3M melanoma it was 106%; in the test on MDA-MB-231 breast it was 51.4%; in the test with RXF 393 renal, 73.6%; in the test on SF-268 CNS, 79.9%. For the same molecule, the growth in the test on SF-295 CNS is 102%; in the test with SF-539 CNS, 83%; in the test with UACC-257 melanoma, 114%; with M14 melanoma, 90.4%; in the test on HCT-15 colon, 64.1%; in the test with HT29 colon, 4.38% (active). Moreover, the growth with SNB-75 CNS is 69.7%; in the test on SNB-19 CNS, 89.4%; with U251 CNS, -63.9% (active); with PC-3 prostate, 59.4%; with SK-MEL-5 melanoma, 98.3%; in the test on UACC-62 melanoma, 98.7%. Besides, the results for the growth in the test with LOX IMVI melanoma and in the test with SK-MEL-28 melanoma were 79.4% and 107%, respectively.
`CN1CCN(Cc2ccc(NC(=O)c3cncc(C#Cc4cnccc4C#N)c3)cc2C(F)(F)F)CC1`: the growth was 65.3% in the test with DU-145 prostate; 8.21% (active) in the test on K-562 leukemia; 17.2% in the test on MALME-3M melanoma; 68.6% in the test on MDA-MB-231 breast; 76.6% with RXF 393 renal; 89.9% in the test with SF-268 CNS. For the same molecule, the growth in the test with SF-295 CNS is 96.3%; with SF-539 CNS, 42%; with UACC-257 melanoma, 41.1%; in the test on M14 melanoma it was 25.4%; in the test with HCT-15 colon, 55%; in the test with HT29 colon, 27.5%. Also, the growth in the test with SNB-75 CNS is 122%; in the test on SNB-19 CNS, 102%; in the test with U251 CNS, 77.3%; with PC-3 prostate, 91.7%; in the test with SK-MEL-5 melanoma, 54%; with UACC-62 melanoma, 41.5%. Moreover, the growth in the test with LOX IMVI melanoma was 12.4%; in the test with SK-MEL-28 melanoma, 30.1%.
